Experimental data taken from PubChem BioAssay AID1851 (National Center for Advancing Translational Sciences (NCATS), 2009).
Values joined by “and” are separate entries in the source; they are usually repeats but may differ in a detail not shown here. Equal values may be shown once. Hit rate of the full screen: of about 16,000 compounds, about 5,800 (36%) were called active. Not shown: some 23% with an inconclusive outcome. The call rests on the fitted dose curve; in most records, active means well fitted curve in the direction sought with a large enough effect; inconclusive means small, poorly fitted or top-dose-only effect, or effect the other way; inactive means no such curve, though single readings can be large or run the other way. Some of the results follow.

The molecules below were run against Cytochrome P450 2C19 (Homo sapiens) (UniProt P33261) (assay: Cytochrome panel assay with activity outcomes). Settings: recombinant CYP, pro-luciferin dealkylation, luminescence, p450-cyp2c19; series mostly up to 57.1 µM.
Sequence of Cytochrome P450 2C19 (Homo sapiens) (P33261 whole entry, looked up): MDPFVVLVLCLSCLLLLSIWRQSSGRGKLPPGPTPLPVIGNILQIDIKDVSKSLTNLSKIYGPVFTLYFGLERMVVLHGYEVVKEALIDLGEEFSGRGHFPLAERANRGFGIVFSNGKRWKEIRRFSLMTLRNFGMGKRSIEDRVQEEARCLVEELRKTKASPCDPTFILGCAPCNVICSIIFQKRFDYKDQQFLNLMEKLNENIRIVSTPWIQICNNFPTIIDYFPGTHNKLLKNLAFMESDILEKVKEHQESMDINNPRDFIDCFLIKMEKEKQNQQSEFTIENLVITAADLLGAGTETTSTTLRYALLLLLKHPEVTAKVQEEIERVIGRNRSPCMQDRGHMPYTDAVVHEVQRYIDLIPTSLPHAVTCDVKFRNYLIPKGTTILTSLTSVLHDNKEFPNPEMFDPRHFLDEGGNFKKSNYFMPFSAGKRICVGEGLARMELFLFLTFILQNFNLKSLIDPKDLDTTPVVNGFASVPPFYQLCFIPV
On the % scale 0 is the no-effect control and ±100 the full control effect.

Compound | activity, negative = inhibition | AC50
C=CCSC[C@@H]1Nc2cc(Cl)c(S(N)(=O)=O)cc2S(=O)(=O)N1 | – | inactive
COC(=O)c1sccc1NC(=O)CN(C)NS(=O)(=O)c1ccc(F)cc1 | – | 14.1 µM (active)
CN1CCCC2(CCN(C(=O)c3cnccn3)CC2)C1 | – | inactive
COC(=O)c1ccc(N2CCN(CC(=O)c3ccc(-c4ccccc4)cc3)CC2)c([N+](=O)[O-])c1 | – | 5.01 µM (active)
O=C(O)c1cc(-c2ccc3cc4c(cc3c2)OCO4)nc2ccccc12 | 35.1% [at 11.4 µM] (inactive) | –
CCOC(=O)c1cc2c(C)n(-c3ccc(C)cc3)c(C)c2ccc1=O | – | 14.1 µM (active)
Cc1ccc(CS(=O)(=O)CCC(=O)NCCCN2CCCC2=O)cc1 | – | inactive
COc1ccc(-n2c(=O)c(-c3ccc(Cl)cc3)nc3cnc(N4CCNCC4)nc32)cc1 | – | inactive
COc1cccc(-c2ccc3ncnc(N4CCOCC4)c3c2)c1 | – | 3.98 µM (active)
N=C1SCC(=O)N1c1nc(-c2ccccc2)cs1 | – | inactive
O=c1c(-c2cc(F)cc(F)c2)nc2cncnc2n1Cc1ccccc1Cl | – | 1.58 µM (active)
Cc1ccc(C(=O)O/N=C\c2ccc(N3CCCCC3)c([N+](=O)[O-])c2)cc1 | – | 1.58 µM (active)
CN(C)CCCN1c2ccc3ccccc3c2Sc2cccc(Cl)c21 | – | 5.01 µM (active)
N[C@@H](CO)C(=O)O | – | inactive
O=C1[C@H]2CCn3c(=O)n(-c4ccccc4)c(=O)n3[C@H]2[C@H](O)[C@H]2O[C@@H]12 | -1.55% [at 11.4 µM] (inactive) | –
COc1ccc2nccc(C(=O)O)c2c1 | – | inactive
CCOC(=O)C1=C(C)C(c2ccccc2OC)NC(=S)N1 (centres undefined) | – | 5.62 µM (active)
COC(=O)c1sc2ccccc2c1-n1cccc1C(=O)C(=O)Nc1ccc(Cl)cc1 | – | 5.01 µM (active)
COc1ccc(OC)c2c(=S)c3ccccc3[nH]c12 | – | inactive
O=C1CN2CCN(CC2)CC(=O)Nc2ccc(cc2)S(=O)(=O)c2ccc(cc2)NC(=O)CN2CCN(CC2)CC(=O)Nc2ccc(cc2)S(=O)(=O)c2ccc(cc2)N1 | -8.07% [at 11.4 µM] (inactive) | –
CCOC(=O)C1=C(N)n2c(s/c(=C/c3ccccc3)c2=O)=C(C(=O)OCC)C1c1ccccc1 (centres undefined) | – | inactive
O=c1n(-c2ccccc2)c(=O)n2n1CC[C@H]1/C(=N\OC[C@@H](O)COCc3ccco3)[C@H]3O[C@@H]3[C@@H](O)[C@@H]12 | 18.2% [at 11.4 µM] (inactive) and 1.03% [at 11.4 µM] (inactive) | –
O=C(c1sc2ccccc2c1Cl)N(Cc1ccccc1)C1CCS(=O)(=O)C1 (centres undefined) | – | 3.16 µM (active)
COc1cc(NC(=O)c2cc3ccccc3o2)c(OC)cc1Br | – | inactive
